GLP1R cytotox: cytotoxicity in counter-screen for GLP-1R inverse agonists; HEK293 cAMP-luciferase reporter cells, luminescence, 24 h; Potency, µM (doses to about 38.3 µM), hits mostly inhibitors; hit rate 0.13% among 410,000;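 note: loss of luciferase light is scored as toxicity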
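To flag toxic compounds, the library was rerun on cells for 24 hr at 37 deg C and 5% CO2. Viability-linked luminescence was captured 12 min after adding luciferase detection reagent.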
GLP1R inv ag: acts as inverse agonist at human GLP-1 receptor. P43220. HEK293 GLP-1R CRE-luciferase, luminescence, 24 h; GLP-1R form is constitutively active. Potency, µM (highest dose often 38.3 µM), actives largely listed as inhibitors. hit rate 1.6% among 410,000; note: nearly all actives have a fitted effect of over 55% in size
Target sequence (P43220 whole entry, looked up): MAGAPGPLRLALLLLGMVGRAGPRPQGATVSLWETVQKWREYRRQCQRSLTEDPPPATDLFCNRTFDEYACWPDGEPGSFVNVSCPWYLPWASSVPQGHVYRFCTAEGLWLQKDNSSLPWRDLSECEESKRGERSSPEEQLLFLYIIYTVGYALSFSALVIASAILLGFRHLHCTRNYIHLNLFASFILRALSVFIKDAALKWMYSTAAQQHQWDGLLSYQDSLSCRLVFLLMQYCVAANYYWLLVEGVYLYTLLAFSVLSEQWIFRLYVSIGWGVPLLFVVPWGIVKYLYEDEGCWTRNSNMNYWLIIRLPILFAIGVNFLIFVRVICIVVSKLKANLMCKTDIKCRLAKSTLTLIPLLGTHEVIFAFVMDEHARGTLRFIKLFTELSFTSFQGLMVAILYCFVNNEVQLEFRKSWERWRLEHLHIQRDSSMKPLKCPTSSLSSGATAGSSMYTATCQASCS
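Inverse agonism was detected as reduced cAMP-driven luciferase luminescence after 24 h compound treatment. The cells were HEK293 clones expressing constitutively active human GLP-1R with the reporter. Reporter-only and GPR119 cell lines served as counterscreen controls.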
GLP1R ag: agonists of human GLP-1 receptor. hit rate 0.007% among 380,000. Potency, µM (highest dose often 45.6 µM), actives largely listed as activators. AID 624172. HEK293 GLP-1R CRE-luciferase, luminescence, 4-6 h; cells express a hypersensitive GLP-1R form. P43220
Hits are given with their value; 0 = inactive; ? = inconclusive; - = not tested or not shown; [ ] = remark or other dose. In the library only some 1.7% were active in any assay of this set; here they are far more common. Calls come from the whole dose curve; as a rule, active = well fitted curve in the direction sought with a large enough effect; inconclusive = small, poorly fitted or top-dose-only effect, or another doubt; inactive = no such curve, though single readings can be large; an effect the other way counts as inactive or inconclusive.

SMILES	GLP1R cytotox	GLP1R inv ag	GLP1R ag
CCc1nn(CC(=O)NCCc2ccc(OC)cc2OC)c(=O)c2cc3c(OC)cccc3n12	0	0	-
CSc1ncccc1C(=O)OCC(=O)c1cc(C)n(C)c1C	0	0	0
CCOc1ccc(NC(=O)CN(C)C(=O)c2ccc3nc(CC)c(CC)nc3c2)cc1OCC	0	0	0
CN1CCC(OC(=O)C(Oc2ccc(Cl)cc2)Oc2ccc(Cl)cc2)CC1	-	-	0
COc1ccc(-n2c(-c3ccco3)nc3c(cnn3-c3ccccc3Cl)c2=O)cc1	0	0	0
CCc1ccc(C(=O)Nc2ccc3nc(C)ccc3c2)cc1	0	?	0
Fc1ccc(CNc2nc3ccc(Cl)cc3n3nnnc23)cc1	0	0	-
O=C(O)c1ccc(N2C(=O)c3ccccc3C2=O)cc1[N+](=O)[O-]	0	0	0
O=C(Nc1ccccc1C(=O)Nc1nnc(C(F)(F)F)s1)c1ccccc1	3.2µM	?	0
O=C(Cc1ccccc1)Nc1ccccc1N1CCCC1	0	?	0
COc1ccccc1NC(=O)c1ccc[n+]([O-])c1	0	0	0
Cc1occc1C(=O)Nc1nnc(C(F)(F)F)s1	0	0	0
COc1cccc(Cn2c(=O)n(-c3ccccc3C)c(=O)c3c2c2cc(C)ccc2n3C)c1	0	?	0
S=c1[nH]cnc2sc(-c3ccccc3)cc12	5.62µM	0	0
O=C(Cn1c(=O)n(Cc2ccc(C(=O)NCc3ccc4c(c3)OCO4)cc2)c(=O)c2ccccc21)Nc1ccc(F)cc1F	0	0	-
CCOc1ccc(C(=O)OC2CCN(C)CC2)cc1	0	4µM	0
COc1ccc(NC(=O)C2(C)Cc3c(-c4cccc(NC(C)=O)c4)ccnc3O2)cn1 (stereo not drawn)	?	1.1µM	0
Cc1ccccc1OCC(=O)Nc1ccc(S(=O)(=O)N(Cc2ccccc2)c2ccccc2)cc1	0	0	-
O=C(CSc1nnc(COc2ccc(Cl)cc2)o1)N1CCCC1	0	0	0
CCN(CC)CCNc1cccc2sc3ccccc3c(=O)c12	0	0	0
Cc1cc(C)n(-c2nc(NCCN(C)C)c3c4c(sc3n2)COC(C)(C)C4)n1	?	?	0
COCCN1CCN(c2cc(-c3ccccc3)nc3cc(-c4cccc(F)c4)nn23)CC1	0	7.94µM	0
COc1ccc(/C=N/Nc2nc(Nc3ccccc3)nc(N3CCCC3)n2)cc1[N+](=O)[O-]	?	0	0
CN(Cc1ccccc1)C(=O)C1CCN(Cc2cc3ccccc3n2Cc2ccccc2)CC1	0	10µM	-
Cc1cc(NC(=O)CSc2nc(-c3ccc(Cl)cc3)cs2)no1	0	0	0
SMILES	GLP1R cytotox	GLP1R inv ag	GLP1R ag
C[C@]12c3[nH]c4ccc(Cl)cc4c3CCN1C(=O)[C@@H](CC(=O)NCC13CC4CC(CC(C4)C1)C3)C[C@@H]2C(=O)N1CCOCC1	0	10µM	0
Cc1c(Cl)cccc1NC(=O)N1CCCN(c2nc(-c3ccccc3)ns2)CC1	0	5µM	0
C/C=C/c1ccc(OCC(O)CN2CCCCC2CC)c(OC)c1 (stereo not drawn)	0	12.6µM	0
CCCCC1CCC(C(=O)N2CC(=O)Nc3ccc(Cl)cc3C2c2ccc(F)cc2)CC1 (stereo not drawn)	0	?	-
COc1ccc(-n2cc(CNC3CCC(O)CC3)c(-c3cccc(F)c3)n2)cc1 (stereo not drawn)	0	?	0
Cc1ccccc1OCCSc1nc2ccc(NC(=O)c3ccccc3)cc2s1	0	2.8µM	-
COC(=O)c1scc(-c2ccc(C)cc2)c1S(=O)(=O)Nc1cc(Cl)ccc1C	0	?	-
CC(C)OCCCNC(=O)c1cn(C)c2ccc(S(=O)(=O)N(C)C3CCCCC3)cc2c1=O	0	0	0
c1ccc(NN(Cc2ccccn2)c2ccccc2)cc1	0	?	0
O=C(N/N=C/c1ccccc1)c1[nH]c2ccc(Br)cc2c1-c1ccccc1	0	0	0
Cc1cccc(CN2CCc3c([nH]c4ccccc34)C2CC(C)C)n1 (stereo not drawn)	0	11µM	0
O=C(CNC(=O)c1ccc(Br)cc1)NCc1cccnc1	0	0	0
CC(C)NC(=O)Nc1ccc2c(c1)C(=O)N([C@H](C)CO)C[C@@H](C)[C@@H](CN(C)C(=O)NC1CCCCC1)O2	0	0	0
CCOc1ccc(NC(=O)CCSc2nc3c(c(CC)c2C#N)C(=O)CC(C)(C)C3)cc1	0	?	0
O=[N+]([O-])c1ccccc1Oc1ccc(C(F)(F)F)cn1	0	0	0
CN(Cc1ccccc1)C(=O)Cn1ncc2c3ccccc3n(Cc3cccc(Cl)c3)c2c1=O	0	0	-
CCCCNC(=O)C1(C)CCCCN1Cc1ccccc1-c1ccccc1 (stereo not drawn)	0	2.51µM	0
CCc1ccc(-c2cc(C)no2)cc1S(=O)(=O)NC(C)Cc1ccco1 (stereo not drawn)	0	3.5µM	0
CC1=C(C(=O)OC2CCCC2)C(c2coc3ccccc3c2=O)C2=C(CC(C)(C)CC2=O)N1 (stereo not drawn)	0	2.5µM	0
Cc1nn(C(C)C)c(C)c1CN1CCC(C(=O)Nc2cccc(-c3cccc(F)c3)c2)CC1	?	5µM	0
O=S(=O)(c1cccs1)N1CCN(CC(O)COc2cc(Cl)ccc2Cl)CC1 (stereo not drawn)	0	7.94µM	0
CC(NCc1cccc(OCc2ccccc2)c1)C(O)c1ccccc1 (stereo not drawn)	?	8.9µM	0
O=C(OCC(=O)N1CCOCC1)c1cc(=O)[nH]c2ccccc12	0	0	0
COc1ccc(/C=C/C(=O)NCC(=O)N/N=C(/C)c2ccco2)cc1	0	0	0
O=C(CSc1nnnn1-c1cccnc1)Nc1ccccc1F	0	0	0
SMILES	GLP1R cytotox	GLP1R inv ag	GLP1R ag
CSc1nc2cc(C)nn2c(-c2ccccc2Cl)c1C#N	0	0	0
CC1(C(=O)Nc2ccc3ccccc3c2)CCC(=O)N1CCCn1ccnc1 (stereo not drawn)	0	0	0
O=C(NCc1ccncc1)c1cccc(S(=O)(=O)NCc2ccccc2)c1	0	0	0
CC(=O)N(CCC(Cc1ccccc1)c1ccc2c(c1)OCO2)Cc1ccc(Cl)cc1 (stereo not drawn)	?	11.2µM	0
Cc1nc(CS(=O)(=O)c2ccccn2)sc1C(=O)NNC(=O)c1ccccc1	0	0	0
CN(C(=O)CN1C(=O)c2cccc(N)c2C1=O)C1CCCCC1	0	0	0
CCOC(=O)CC1C(=O)NCCN1C1CCCC1 (stereo not drawn)	0[7.66 µM]	0[7.66 µM]	0
COCCN1CCC(CNCc2cn[nH]c2-c2ccc(C)c(C)c2)C1 (stereo not drawn)	0	?	0
CC(=O)Nc1cc(-c2ccoc2)cn2c(-c3ccccc3)cnc12	0	0	0
CC1CCN(S(=O)(=O)N2CCCC(C(=O)NCc3ccccc3Cl)C2)CC1 (stereo not drawn)	0	7.1µM	0
